Only some compounds are listed: those with a hit (about 3.9% of all), similar ones and a draw of the others.
Glyco luc inh – blocks N-linked glycosylation in D54 reporter cells | AID 588692 | D54 ERlucT glycosylation luciferase reporter, 24 h; percent of 100 nM tunicamycin response | reporter increase, % at 12.5 µM | actives 0.23% (n = 360,000);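 active = mean luciferase reporter signal, scaled so untreated is 0 and the glycosylation-blocking control 100, at or above a set limit in every replicate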;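 also: luciferase carries N-glycosylation sites so blocking glycosylation raises the light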
SUMO Mot1 rescue – inhibitors of SUMOylation pathway: yeast Mot1-301 growth rescue; S. cerevisiae Mot1-301 growth rescue, ATP luminescence, 38.5C; percent above DMSO median, 100 means doubled; growth rescue, % at 18.8 µM; actives 1% (n = 320,000); AID 2716;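 active = every valid replicate shows activation above 250% relative to neutral control wells; inactive = the rest, any valid replicate at or below 250%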
CDK5 inh – inhibitors of human CDK5/p35 kinase; Recombinant CDK5/p35, ADP-Glo luminescence, 60 min; inhibition, % at 10 µM; actives 0.01% (n = 330,000);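 active = highest replicate inhibition of at least 50% and at least 75% of replicates reaching 50%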
CASP6 VEID inh – blocks human caspase-6 cleavage activity | actives 0.53% (n = 350,000) | P55212 | AID 686996 | purified caspase-6, Z-VEID-R110 cleavage fluorescence | inhibition, % at 12.5 µM;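 active = mean inhibition across replicates at least about 35%, with every replicate also reaching that limit, limit read from the data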
Target sequence (P55212 24-179 limits assumed): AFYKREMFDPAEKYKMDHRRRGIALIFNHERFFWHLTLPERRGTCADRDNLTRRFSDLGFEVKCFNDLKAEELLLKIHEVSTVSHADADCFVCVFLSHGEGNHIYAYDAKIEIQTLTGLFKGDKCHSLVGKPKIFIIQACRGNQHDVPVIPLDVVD
Target sequence (P55212 194-293 limits assumed): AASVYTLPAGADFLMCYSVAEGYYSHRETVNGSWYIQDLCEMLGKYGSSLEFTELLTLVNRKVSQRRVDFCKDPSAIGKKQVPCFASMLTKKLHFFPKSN
ALR H2O2 inh – inhibitors of human sulfhydryl oxidase ALR | P55789 | purified ALR, DTT oxidation, H2O2 HRP-luminol luminescence | inhibition, % (concentration not given with the values) | actives 3.8% (n = 290,000) | AID 485317;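 active = mean replicate inhibition above about 79%, with every replicate also reaching it, limit read from the data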
Target sequence (P55789 whole entry, looked up): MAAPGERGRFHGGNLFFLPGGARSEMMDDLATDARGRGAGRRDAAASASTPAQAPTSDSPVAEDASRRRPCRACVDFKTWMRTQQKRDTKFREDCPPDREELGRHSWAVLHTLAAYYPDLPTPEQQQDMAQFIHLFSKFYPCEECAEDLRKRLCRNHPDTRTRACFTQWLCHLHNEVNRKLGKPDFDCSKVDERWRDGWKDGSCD
NSD2 inh – blocks human histone methyltransferase NSD2; O96028; NSD2 peptide methylation, AlphaScreen, 120 min; inhibition, % at 12.5 µM; actives 0.54% (n = 310,000); in the data active = inhibition above about 50%
Mot1 SUMO dose – SUMO pathway inhibitors in yeast Mot1-301 growth; shares compounds with SUMO Mot1 rescue; S. cerevisiae Mot1-301 galactose growth, ATP luminescence, 24 h; -100 = growth of slx-deleted rescue strain; growth activity, percent, % at 42 µM; 2,300 tested, under 10 active;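 active = Signal drops as the depositor expects, and the fitted half-maximal dose is no more than ten times the top valid tested dose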;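 also: more negative values mean stronger growth rescue toward the control strain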
A number is an active result; 0 = inactive; - = no result shown; + = active, no number.

SMILES	Glyco luc inh	SUMO Mot1 rescue	CDK5 inh	CASP6 VEID inh	ALR H2O2 inh	NSD2 inh	Mot1 SUMO dose
O=C(O)c1cn(Cc2ccccn2)c(=O)c2ccccc12	0	+	0	0	0	0	0
O=C(Nc1nnc(COc2ccc(F)cc2)s1)c1cccs1	0	940	0	-	0	0	0
COc1ccc(C2CC(c3cccs3)=NN2C(=O)c2ccccc2)cc1OC (configuration not stated)	0	424	0	0	0	0	0
CCOc1cc(C(=S)N2CCOCC2)ccc1OC(=O)c1ccc(C)cc1	0	414	0	0	0	0	0
CCCN1[C@@H]2c3ccc(C4=CCCCC4)c(=O)n3C[C@H]1[C@H](CO)[C@H]2C(=O)N1CCOCC1	-	-	-	0	-	-	-
O=c1c2ccccc2sc2ccc(NCCCN3CCOCC3)cc12	0	0	0	0	0	-	-
O=C(O)C[C@@H]1C[C@H]2c3cc(NC(=O)CC4CC4)ccc3O[C@H]2[C@@H](CO)O1	-	-	-	0	-	-	-
Cc1ccc(NC(=O)CCS(=O)(=O)c2ccc3nc(C)sc3c2)cc1	0	524.2	0	0	0	-	0
O=C(CSc1ncccc1C(=O)O)NC1CCCCC1	0	420	0	0	-	0	0
C[C@H]1CN([C@@H](C)CO)C(=O)c2cc(NC(=O)CCCN(C)C)ccc2O[C@@H]1CN(C)S(=O)(=O)c1cccs1	-	-	-	0	-	-	-
C[C@@H]1CN([C@@H](C)CO)C(=O)c2cc(NC(=O)Cn3cnnn3)ccc2O[C@H]1CN(C)C(=O)NC1CCCCC1	-	-	-	0	-	-	-
O=C(COC(=O)c1cc(Cl)nc(Cl)c1)NC1CCCCC1	-	-	-	-	-	0	-
CCn1nccc1C(=O)Nc1nccs1	0	705.8	0	-	0	0	0
Cn1c(-c2cc(Br)ccc2O)n[nH]c1=S	0	0	0	-	98	0	-
Cc1nc2ccc(S(=O)(=O)NC(C(=O)N3CCCC3)C(C)C)cc2s1 (configuration not stated)	0	-	0	0	-	-	-
CCOc1ccc(C(=O)Nc2ccc(N3CCN(C)CC3)cc2)cc1[N+](=O)[O-]	0	690.5	0	0	0	0	0
CN(C)CC/C=C1/c2cc(F)ccc2Sc2ccc(Cl)cc21	0	738.2	0	0	0	0	0
COc1ccc(C(=O)CC(=O)C(=O)Nc2ccc(C)c(C)c2)cc1	0	538	0	0	0	0	0
O=C(c1ccc([N+](=O)[O-])cc1)N1CCN(c2ncc(Br)cn2)CC1	0	656.3	0	0	0	0	0
Cc1cc(C(=O)CN2C(=O)NC3(CCCc4sccc43)C2=O)c(C)n1-c1ccccc1 (configuration not stated)	0	0	0	-	0	0	-
O=C(COC(=O)Cc1ccsc1)NC1CCCCCC1	0	609.1	0	-	0	0	0
O=C(Nc1ccc(S(=O)(=O)NC2=NCCCCC2)cc1)c1ccc(C(F)(F)F)cc1	0	451	0	0	0	0	0
CCCC#Cc1cnc2c(c1)C(=O)N([C@@H](C)CO)C[C@H](C)[C@@H](CN(C)C(=O)c1ccc(F)cc1)O2	-	-	-	0	-	-	-
O=C(c1ccc(COc2ccccc2Cl)o1)N1N=C(C(F)F)CC1(O)C(F)F (configuration not stated)	0	438	0	0	0	0	0
COc1ccc(CN(CC(=O)NCc2ccco2)C(=O)CCC(=O)Nc2nccs2)cc1	0	868.1	0	-	0	-	0
SMILES	Glyco luc inh	SUMO Mot1 rescue	CDK5 inh	CASP6 VEID inh	ALR H2O2 inh	NSD2 inh	Mot1 SUMO dose
O=C(N/N=C/c1c(Cl)cccc1Cl)c1n[nH]c2c1CCCC2	0	0	0	0	0	0	-
Cc1nnc(C)n1/N=C/c1cc2ccccc2nc1Cl	0	608	0	0	0	0	0
Cc1ccc(S(=O)(=O)N(C)C[C@H]2Oc3c(NC(=O)c4cnccn4)cccc3C(=O)N([C@@H](C)CO)C[C@@H]2C)cc1	-	-	-	0	-	-	-
Cc1nc2ccc(S(=O)(=O)NC(CC(C)C)C(=O)O)cc2s1 (configuration not stated)	0	+	0	-	-	0	0
COC(=O)C1=C(C)N(Cc2ccccc2)C(=S)N[C@H]1c1cccc(F)c1	0	584.4	0	-	0	-	0
COc1ccc(NC(=O)c2ccc(COc3ccccc3OC)o2)cc1OC	0	476	0	-	0	0	0
C[C@@H]1CN([C@H](C)CO)S(=O)(=O)c2ccc(-c3ccc(C#N)cc3)cc2O[C@H]1CN(C)C	-	-	-	0	-	-	-
CCCNC(=O)Nc1ccc2c(c1)C(=O)N(C)[C@H]1CC[C@H](CC(=O)Nc3ccccc3C)O[C@@H]1CO2	-	-	-	0	-	-	-
Cc1c(O)ccc(C(=O)CN2CCN(c3ccccc3F)CC2)c1O	0	0	0	-	0	0	-
Cc1ccc(Cn2ccsc2=NC(=O)COC(=O)c2ccc(NC(=O)CC#N)cc2)cc1	0	0	0	0	0	0	-
Cc1ccc(-c2c3c(=O)n(C)c(=O)n(C)c3cn2Cc2cccnc2)cc1	0	0	0	-	0	0	-
Cc1cc2c(C)ccc(C)c2nc1SCC(=O)c1cccs1	0	591	0	-	0	0	0
CCOc1ccccc1CN1CCNC(=O)C1CC(=O)NCCN1CCOC1=O (configuration not stated)	0	501	0	0	0	0	0
O=C(Nc1ccc2oc(-c3ccccc3F)nc2c1)c1ncn[nH]1	0	+	0	-	0	0	0
CCn1c2ccccc2c2cc(NC(C)=O)ccc21	0	0	0	-	0	0	-
Cc1onc(-c2ccccc2Cl)c1C(=O)N1CCc2ccccc2C1	0	680	0	-	0	0	0
OC(CN1c2ccccc2Sc2ccccc21)Cn1nnc2ccccc21 (configuration not stated)	0	0	0	-	98	0	-
Cc1cc(C)n2nc(C(=O)N3CCCC(Nc4ccc(F)c(F)c4)C3)cc2n1 (configuration not stated)	0	0	0	0	0	0	-
Oc1ccc(-c2csc(-c3cccnc3)n2)cc1O	0	0	0	0	0	-	-
C[C@@H]1CN([C@@H](C)CO)C(=O)Cc2cc(NC(=O)Nc3ccc4c(c3)OCO4)ccc2O[C@H]1CN(C)Cc1ccncc1	-	-	-	0	-	-	-
COc1ccc(Nc2nc3c(C)cccn3c(=O)c2C=O)cc1	0	-	0	0	-	0	-
CC(C)CN(CCNC(=O)CN1C(=O)COc2ccc(S(=O)(=O)N3CCOCC3)cc21)CC(C)C	0	0	0	0	0	0	-
C[C@@H]1CN([C@@H](C)CO)C(=O)Cc2cc(NC(=O)Cn3cnnn3)ccc2O[C@H]1CN(C)S(=O)(=O)c1ccc(F)cc1	-	-	-	0	-	-	-
C[C@@H]1CN([C@@H](C)CO)C(=O)c2cc(C3=CCCCC3)cnc2O[C@@H]1CN(C)C(=O)c1ccccc1	-	-	-	0	-	-	-
O=S(=O)(c1cccc(-c2nc3ccccc3s2)c1)N1CCOCC1	0	0	0	-	0	0	-
COc1cc2c(cc1OC)C(c1ccc(SC)cc1)CC(=O)N2 (configuration not stated)	0	665.7	0	0	0	0	0
